Laboratory results taken from PubChem BioAssay AID1159580 (chemical genetic matrix, 2015).
In all, about 5,500 compounds went through this assay and about 2,000 (36%) were called active. Another 18% or so got no clear call; they are omitted. Cut-off read from the data, not from the text of the source: active = normalized growth mostly below about 0.91 (no sharp cut-off); inconclusive = no clear call, values can overlap the other calls; inactive = mostly above about 0.92. This is one part of the list.

Assay: chemical genetic growth profiling, strain panel (AID 1159580);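 note: tested at 20 µM; growth read once vehicle control cultures reached saturation at 30 °C; 1 = growth at the plate median or of vehicle wells; lower values mean less growth of the strain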
Conditions: S. cerevisiae deletion strains, growth OD
[1] = locus YAR019C, strain CDC15, hits give low values
[2] = locus YBL105C, strain PKC1, hits give low values
[3] = locus YBR135W, strain CKS1, hits give low values
[4] = locus YBR136W, strain MEC1, hits give low values
[5] = locus YBR160W, strain CDC28, hits give low values
[6] = locus YDL017W, strain CDC7, hits give low values
[7] = locus YDL028C, strain MPS1, hits give low values
[8] = locus YDL101C, strain DUN1, hits give low values
[9] = locus YDL108W, strain KIN28, hits give low values
[10] = locus YDL132W, strain cdc53, hits give low values
[11] = locus YDL214C, strain PRR2, hits give low values
[12] = locus YDR052C, strain DBF4, hits give low values
[13] = locus YDR054C, strain cdc34, hits give low values
[14] = locus YDR226W, strain ADK1, hits give low values
[15] = locus YDR477W, strain SNF1, hits give low values
[16] = locus YER123W, strain YCK3, hits give low values
[17] = locus YER133W, strain GLC7, hits give low values
[18] = locus YFL009W, strain cdc4, hits give low values
[19] = locus YFL029C, strain CAK1, hits give low values
[20] = locus YFR003C, strain YPI1, hits give low values
[21] = locus YFR019W, strain FAB1, hits give low values
[22] = locus YFR028C, strain CDC14, hits give low values
[23] = locus YGR040W, strain KSS1, hits give low values
[24] = locus YGR052W, strain FMP48, hits give low values
[25] = locus YGR092W, strain DBF2, hits give low values
[26] = locus YHR030C, strain SLT2, hits give low values
[27] = locus YHR079C, strain IRE1, hits give low values
[28] = locus YHR082C, strain KSP1, hits give low values
[29] = locus YHR205W, strain SCH9, hits give low values
[30] = locus YIL147C, strain SLN1, hits give low values
[31] = locus YJL095W, strain BCK1, hits give low values
[32] = locus YJL128C, strain PBS2, hits give low values
[33] = locus YJL157C, strain FAR1, hits give low values
[34] = locus YJR016C, strain ILV3, hits give low values
[35] = locus YJR066W, strain TOR1 (second series), hits give low values
[36] = locus YJR066W, strain TOR1, hits give low values
[37] = locus YKL048C, strain ELM1, hits give low values
[38] = locus YKL067W, strain YNK1, hits give low values
[39] = locus YKL101W, strain HSL1, hits give low values
[40] = locus YKL193C, strain SDS22, hits give low values
[41] = locus YKL203C, strain TOR2, hits give low values
[42] = locus YLR113W, strain HOG1, hits give low values
[43] = locus YLR133W, strain CKI1, hits give low values
[44] = locus YLR403W, strain SFP1, hits give low values
[45] = locus YML070W, strain DAK1, hits give low values
[46] = locus YMR001C, strain CDC5, hits give low values
[47] = locus YMR205C, strain PFK2 (second series), hits give low values
[48] = locus YMR277W, strain FCP1, hits give low values
[49] = locus YNL006W, strain LST8, hits give low values
[50] = locus YNL020C, strain ARK1, hits give low values
[51] = locus YNL161W, strain CBK1, hits give low values
[52] = locus YNL183C, strain NPR1, hits give low values
[53] = locus YNL207W, strain RIO2, hits give low values
[54] = locus YNL222W, strain SSU72, hits give low values
[55] = locus YNL307C, strain MCK1 (second series), hits give low values
[56] = locus YOL078W, strain AVO1, hits give low values
[57] = locus YOL136C, strain PFK27, hits give low values
[58] = locus YOR061W, strain CKA2, hits give low values
[59] = locus YOR119C, strain RIO1, hits give low values
[60] = locus YOR231W, strain MKK1, hits give low values
[61] = locus YOR329C, strain SCD5, hits give low values
[62] = locus YPL031C, strain PHO85, hits give low values
[63] = locus YPL153C, strain RAD53, hits give low values
[64] = locus YPL204W, strain HRR25, hits give low values
[65] = locus YPL209C, strain IPL1, hits give low values
[66] = locus YPL256C, strain CLN2, hits give low values
[67] = locus YPR025C, strain CCL1, hits give low values
[68] = locus YPR106W, strain ISR1, hits give low values
[69] = locus YPR111W, strain DBF20, hits give low values
[70] = strain NNK1, hits give low values
[71] = strain TSCII, hits give low values

Measured: normalized growth

Nc1nc(Cl)nc2c1ncn2[C@@H]1O[C@H](COP(=O)(O)OP(=O)(O)OP(=O)(O)O)[C@H](O)C1O (stereo partly specified)
inactive: locus YAL013W, strain DEP1, hits give low values 0.999 | locus YAL040C, strain CLN3, hits give low values 0.995 | locus YCL061C, strain MRC1 (second series), hits give low values 1 | locus YDR363W, strain ESC2, hits give low values 1.01 | locus YER002W, strain NOP16, hits give low values 0.99 | locus YGR078C, strain PAC10, hits give low values 1.01 | locus YJR075W, strain HOC1, hits give low values 1 | locus YMR307W, strain GAS1, hits give low values 0.997 | locus YNL128W, strain TEP1, hits give low values 1.01 | locus YNL175C, strain NOP13, hits give low values 0.995 | locus YNL197C, strain WHI3, hits give low values 1.02 | locus YNL224C, strain SQS1, hits give low values 0.987 | locus YOR083W, strain WHI5 (second series), hits give low values 1.01

CCCc1c(C(=O)NNc2cccc(Cl)c2)cnn1-c1ccccc1
inactive: [1] 0.984 | [2] 0.974 | [3] 0.987 | [4] 0.982 | [5] 0.976 | [6] 0.974 | [7] 0.995 | [8] 0.978 | [9] 0.988 | [10] 0.993 | [11] 0.944 | [12] 0.983 | [13] 0.986 | [14] 0.98 | [15] 0.954 | [16] 0.917 | [17] 0.957 | [18] 0.986 | [19] 0.98 | [20] 0.987 | [21] 0.937 | [22] 0.981 | [23] 0.925 | [24] 1 | [25] 0.957 | [26] 0.963 | [27] 0.963 | [28] 1 | [29] 0.933 | [30] 0.992 | [31] 0.968 | [32] 0.917 | [33] 0.937 | [34] 0.986 | [35] 0.911 | [36] 1.02 | [37] 0.968 | [38] 0.947 | [39] 0.924 | [40] 0.988 | [41] 0.987 | [42] 0.864 | [43] 0.936 | [44] 0.917 | [45] 0.927 | [46] 0.979 | [47] 0.948 | [48] 0.987 | [49] 0.996 | [50] 0.927 | [51] 0.983 | [52] 0.98 | [53] 0.983 | [54] 0.976 | [55] 0.935 | [56] 0.985 | [57] 0.897 | [58] 0.963 | [59] 1.01 | [60] 0.898 | [61] 0.981 | [62] 0.963 | [63] 0.94 | [64] 0.924 | [65] 0.973 | [66] 0.892 | [67] 0.982 | [68] 0.959 | [69] 0.965 | [70] 0.971 | [71] 0.988

CCCc1c(C(=O)Sc2ccccn2)cnn1-c1ccc(Cl)cc1
inactive: [1] 0.957 | [2] 0.962 | [3] 0.957 | [4] 0.964 | [5] 0.944 | [6] 0.963 | [7] 0.966 | [8] 0.964 | [9] 0.955 | [10] 0.95 | [11] 0.861 | [12] 0.962 | [13] 0.948 | [14] 0.959 | [15] 0.876 | [16] 0.847 | [17] 0.878 | [18] 0.957 | [19] 0.948 | [20] 0.955 | [21] 0.908 | [22] 0.955 | [23] 0.845 | [24] 0.919 | [25] 0.879 | [26] 0.933 | [27] 0.931 | [28] 0.907 | [29] 0.93 | [30] 0.967 | [31] 0.951 | [32] 0.932 | [33] 0.849 | [34] 0.955 | [35] 0.822 | [36] 0.87 | [37] 0.911 | [38] 0.885 | [39] 0.912 | [40] 0.961 | [41] 0.942 | [43] 0.912 | [44] 0.861 | [45] 0.869 | [46] 0.953 | [47] 0.932 | [48] 0.964 | [49] 0.98 | [50] 0.911 | [51] 0.955 | [52] 0.881 | [53] 0.955 | [54] 0.957 | [55] 0.912 | [56] 0.957 | [57] 0.878 | [58] 0.898 | [59] 0.947 | [60] 0.897 | [61] 0.957 | [62] 0.903 | [63] 0.899 | [64] 0.895 | [65] 0.952 | [67] 0.954 | [68] 0.95 | [69] 0.937 | [70] 0.961 | [71] 0.955
active: [42] 0.804 | [66] 0.755

CCCc1c(C(=O)NC2Cc3ccccc3C2)cnn1-c1ccccc1
inactive: [1] 0.986 | [2] 0.99 | [3] 0.996 | [4] 0.99 | [5] 0.99 | [6] 0.999 | [7] 0.993 | [8] 0.993 | [9] 0.997 | [10] 0.99 | [11] 0.976 | [12] 0.998 | [13] 0.983 | [14] 0.991 | [15] 0.964 | [16] 0.979 | [17] 0.965 | [18] 0.986 | [19] 0.988 | [20] 0.995 | [21] 0.974 | [22] 0.986 | [23] 0.96 | [24] 1.05 | [25] 1.01 | [26] 0.97 | [27] 1 | [28] 1.04 | [29] 0.991 | [30] 0.994 | [31] 0.991 | [32] 0.979 | [33] 0.969 | [34] 0.98 | [35] 0.93 | [36] 0.986 | [37] 0.982 | [38] 0.991 | [39] 0.972 | [40] 0.988 | [41] 1.01 | [42] 0.951 | [43] 0.968 | [44] 0.956 | [45] 0.97 | [46] 0.987 | [47] 0.987 | [48] 0.989 | [49] 0.995 | [50] 0.984 | [51] 0.991 | [52] 0.998 | [53] 0.987 | [54] 0.992 | [55] 0.998 | [56] 0.985 | [57] 0.96 | [58] 0.977 | [59] 1.01 | [60] 0.934 | [61] 0.992 | [62] 0.98 | [63] 0.956 | [64] 0.963 | [65] 0.994 | [66] 0.921 | [67] 0.998 | [68] 0.98 | [69] 0.981 | [70] 0.986 | [71] 0.997
